For 65 molecules, Potency and activity, negative = inhibition results are on record in PubChem BioAssay AID504332 (National Center for Advancing Translational Sciences (NCATS), 2011).

The structures appear in SMILES notation. In all, about 350,000 compounds went through this assay and about 31,000 (8.9%) were called active. A call without a number means that no potency is given here. Inconclusive results (about 15%) are left out. For the sample, actives were picked, then their nearest neighbours and some compounds at random. Unmarked numbers belong to inactive results. Calls come from the whole dose curve; as a rule, active = well fitted inhibition curve with a large enough effect; inconclusive = small, poorly fitted or top-dose-only effect; inactive = no such curve, though single readings can be large or run the other way.
Potency is the fitted concentration of half-maximal effect.

Chain of Histone-lysine N-methyltransferase EHMT2 (Homo sapiens) (Q96KQ7 913-1193 limits assumed): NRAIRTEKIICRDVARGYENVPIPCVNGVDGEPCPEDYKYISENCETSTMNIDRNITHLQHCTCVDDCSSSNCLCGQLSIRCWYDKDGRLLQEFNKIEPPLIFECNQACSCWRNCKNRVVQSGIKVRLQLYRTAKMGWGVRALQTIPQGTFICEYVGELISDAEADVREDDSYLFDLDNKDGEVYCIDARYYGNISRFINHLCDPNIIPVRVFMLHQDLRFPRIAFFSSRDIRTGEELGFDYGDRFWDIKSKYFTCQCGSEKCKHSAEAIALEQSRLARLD

This experiment concerns the target Histone-lysine N-methyltransferase EHMT2 (Homo sapiens) (UniProt Q96KQ7). The experiment is described as follows: qHTS Assay for Inhibitors of Histone Lysine Methyltransferase G9a. Note: nearly all actives have a fitted effect of over 75% in size. Conditions: G9a H3K9 monomethylation, AlphaScreen, 2 h; series mostly up to 59 µM. From the text:
Methylated lysines, on the N-terminal tails of histone proteins serve as epigenetic markers to recruit factors that can then modify local chromatin structure to lead to functional consequences. G9a and other members of the SUV39 family of the SET domain-containing superfamily of histone lysine methyltransferases (HMT) have been identified to specifically methylate Lys9 of histone H3 (H3K9). G9a catalyzes the mono- and di-methylation of H3K9 in mammalian euchromatic regions, where the resulting H3K9me2 is indicative of transcriptional repression. […] The inhibition of G9a will result in transcriptional activation and work synergistically with DNA methyltransferase and histone deacetylase inhibitors, to kill cancer cells. This qHTS assay for identification of G9a inhibitors is a chemiluminescence based AlphaScreen (PerkinElmer). Methylation of biotinylated-histone peptide is measured through specific antibody-based detection, in conjunction with streptavidin-coated donor and anti-IgG antibody-coated acceptor beads. The method is particularly well suited for detection of inhibitors acting by the desired histone peptide competitive mechanism and is applicable to testing other HMTs. Although AlphaScreen has significant advantages with its utility in a variety of epigenetic target assays, the primary screening data provided in this deposition should be used with caution due to the prevalence of screening artifacts. An AlphaScreen counterscreen is highly recommended to be run against any putative actives to eliminate non specific artifacts. Alternatively, one can use other AlphaScreen assays in PubChem to filter out promiscuous hits. Quinn et al. A chemiluminescence-based method for identification of histone lysine methyltransferase inhibitors. Mol Biosyst 6(5): 782-8. 2010. PMID: 20567762 [2] Baell,Holloway. New substructure filters for removal of pan assay interference compounds (PAINS) from screening libraries and for their exclusion in bioassays. J Med Chem. 53(7):2719-40. 2010. PMID: 20131845 NIH Molecular Libraries Probe Production Network [MLPCN] NIH Chemical Genomics Center [NCGC] Structural Genomics Consortium (SGC) NIH Grant: 5U54 MH084681-02
To each well of a 1,536w plate, 2ul of HMT enzyme (final 20nM) were added, using a nanoliter dispenser. The G9a- and GLP-inhibitor BIX-01294 (CID: 25150857) are used as an intraplate control, with a 16-point titration in duplicate. A Kalypsys pin-tool transferred 23nl of library compound solution in DMSO to each well. Following a 15 min incubation of enzyme with compounds at room temperature, 1ul mixture of b-H3K9 peptide substrate (final 500nM) and SAM cofactor (final 20uM) were added. Reactions were allowed to proceed at room temperature for 2 hours. Methylated b-H3K9 peptide product was detected with 0.5 ug/mL rabbit polyclonal anti-monomethyl histone H3K9 antibody (Abcam Inc., Cambridge, MA) and 20 ug/mL each streptavidin-coated donor and anti-rabbit IgG acceptor AlphaScreen beads. Antibody and beads were added in a 1ul dispense, for a final volume of 4ul, and plates were incubated, protected from the light, for 10 min at room temperature. Microplates were then read on an EnVision multilabel plate reader using the 1,536 plate HTS AlphaScreen aperture (excitation time 80 ms, measurement time 240 ms).
Take `C/C(CCC(=O)OC[C@H]1O[C@H](C#Cc2ccccc2)C=C[C@@H]1Oc1ccc(C)cc1)=N\OC[C@@H](O)[C@H]1O[C@@H]2OC(C)(C)O[C@@H]2[C@H]1O`: the Potency was 50.1 µM (active).

On to `C/C(Cc1ccccc1)=N\NC(=O)CNC(=O)c1cccc(Br)c1`, for which the Potency entry is “inactive”.

In the case of `COc1ccc(CNC(=O)C(=O)N2CCC3(CC2)OCCN3S(=O)(=O)c2ccc(C)cc2)cc1`, the Potency entry was “inactive”.

`Cc1csc2nc(COC(=O)c3ccccc3NC(=O)c3ccccc3Cl)cc(=O)n12`: the Potency entry was “inactive”.

As to `C[C@H](OC(=O)n1ccnc1)[C@@H]1O[C@@]2(C)CCC[C@@H]1O2`, the activity, negative = inhibition is 9.09% [at 0.501 µM].

In the case of `COC(=O)c1ccccc1NC(=O)c1cncc(Br)c1`, the Potency entry was “inactive”.

For the molecule `CN1C(C(=O)NCC2CC2)CC2Cn3c(nc4ccccc43)C21` (stereo not given), the activity, negative = inhibition is 2.03% [at 2.33 µM].

As to `CC(C)=CCCC(C)CN1CCC(n2nccc2NC(=O)c2ccccc2)CC1` (stereo not given), the Potency entry was “inactive”.

As for `O=C(CSC(=S)N1CCOCC1)c1ccccc1`, the Potency was 7.08 µM (active).

With `Fc1ccc(/C=N/n2c(COc3ccccc3)n[nH]c2=S)cc1`, the Potency was 1.58 µM (active).

Regarding `Cc1nc2c(-c3ccccc3)c(C)nn2c(C)c1CCC(=O)NCCc1ccccc1`, the Potency result was “inactive”.

Take `COc1ccccc1CNc1nc2ccc(Cl)cc2n2cnnc12`: the Potency entry is “inactive”.

As for `Cc1nc2cc(NC(=O)Nc3cccc(F)c3)ccc2n1C`, the activity, negative = inhibition is 23.6% [at 12.7 µM].

Regarding `O=C(c1ccc(S(=O)(=O)N2CCCC2)cc1)N1CCN(c2ccccc2F)CC1`, the Potency entry is “inactive”.

Take `Cc1ccc(COc2ccc(/C=N/NC(=O)CN3CCCCC3)cc2)cc1`: the Potency result is “inactive”.

Consider `CCCS(=O)(=O)Nc1c(C(=O)O)[nH]c2ccccc12`, for which the Potency was 39.8 µM (active).

As for `CCOC(=O)c1[nH]c2ccc(OC)cc2c1NC(=O)N1CCOCC1`, the Potency is 50.1 µM (active).

Turning to `Oc1ccccc1-c1nc2ccc(Cl)cn2c1Nc1ccc2c(c1)OCCO2`, the Potency entry is “inactive”.

With `CCOc1ccccc1NC(=O)Cn1nnc(C(=O)Nc2ccc(C)c(C)c2)c1N`, the Potency entry was “inactive”.

For `CCCCN=C1C([N+](=O)[O-])=CC=C2C1=NC1(CCCCC1)N2O`, the Potency is 11.2 µM (active).

Consider `CCOC(=O)C1CCN(C(=O)C2CCCN(S(=O)(=O)c3ccc(OC)c(Cl)c3)C2)CC1` (stereo not given), for which the Potency result was “inactive”.

Regarding `O=S(=O)(Nc1ccc2nc(-c3cccc(Cl)c3)oc2c1)c1ccccc1`, the Potency result was “inactive”.

As for `Cc1nc(-c2ccc([N+](=O)[O-])cc2)c(-c2ccccc2)o1`, the Potency is 15.8 µM (active).

Turning to `CCC(=O)/C=C1\Sc2ccccc2N1CC`, the Potency was 50.1 µM (active).

Take `CC1CCN(c2ccc([N+](=O)[O-])c(SCCO)c2)CC1`: the Potency result was “inactive”.

In the case of `CCOc1ccc(N2CC(c3nc4ccccc4n3CCOc3ccc(OC)cc3)CC2=O)cc1` (stereo not given), the Potency result was “inactive”.

Consider `COc1cc(C(=O)Nn2c(CC(C)C)nc3ccccc3c2=O)cc(OC)c1OC`, for which the Potency entry is “inactive”.

For the molecule `COc1ccc2c(c1)c(C(=O)N/N=C/c1cccs1)c(C)n2C`, the Potency entry was “inactive”.

As for `CCOC(=O)CSc1nc2c(c(=O)n(C)c(=O)n2C)n1Cc1ccccc1F`, the Potency result was “inactive”.

As for `CCOC(=O)C(C)n1cnc2sc(C)c(C)c2c1=O` (stereo not given), the Potency entry was “inactive”.

In the case of `Nn1c(SCC(=O)NC(=O)NC2CCCC2)nnc1-c1ccccc1F`, the Potency result is “inactive”.

In the case of `O=C(CCc1ccccc1)NNC(=O)c1ccc(Br)cc1`, the Potency entry is “inactive”.

As to `COC(=O)Cc1ccc(OCC(=O)NC2CCCC2)cc1`, the Potency result was “inactive”.

Regarding `COc1ccc(S(=O)(=O)/N=C2\C=C(NS(=O)(=O)c3ccccc3)C(=O)c3ccccc32)cc1`, the Potency was 8.91 µM (active).

Consider `Cc1nnc(NC(=O)C(c2ccccc2)c2ccccc2)s1`, for which the Potency entry was “inactive”.

Turning to `CC(C)(C)c1ccc(OCC(=O)N2CCC(c3nc4ccccc4s3)CC2)cc1`, the Potency entry was “inactive”.

Turning to `COC(=O)c1ccc(NC(=O)c2cnn(-c3ccc(Cl)cc3)c2C2CCN(C(=O)OC(C)(C)C)CC2)cc1`, the Potency result is “inactive”.

Take `O=C1CCN(CCCc2ccccc2)CCN1CCO`: the Potency result was “inactive”.

With `CCc1ccccc1NC(=O)Cn1c(=O)n(CC2CCC(C(=O)NCCc3ccccc3)CC2)c(=O)c2ccccc21` (stereo not given), the Potency entry was “inactive”.

With `CNC(=S)NNC(=O)c1cccn(Cc2ccccc2)c1=O`, the activity, negative = inhibition is 9.83% [at 102 µM].

For the molecule `Cc1cccc(N2CCN(C(=O)COCc3cc(-c4ccc5c(c4)OCO5)on3)CC2)c1C`, the Potency entry is “inactive”.

For the molecule `O=c1[nH]nc(CSCc2ccccc2Cl)[nH]1`, the Potency result is “inactive”.

For the molecule `Cc1onc(-c2c(F)cccc2Cl)c1C(=O)N(C)CC(=O)Nc1cccc(F)c1`, the Potency result is “inactive”.

With `Cc1ccc(S(=O)(=O)N2CCC(C(=O)OCC(=O)N(C)c3ccccc3)CC2)cc1C`, the Potency result was “inactive”.

For `O=C(CSc1nnc(Nc2ccccc2)s1)Nc1cccnc1Cl`, the Potency result is “inactive”.

Consider `CC(=O)N1CCN(C(=O)c2cc(-c3ccc(C)o3)nc3ccccc23)CC1`, for which the activity, negative = inhibition was -3.86% [at 0.501 µM].

In the case of `Cc1ccc2nc(NC(=O)C3CSC4(C)CCC(=O)N34)sc2c1` (stereo not given), the Potency is 39.8 µM (active).

For `O=C1c2ccccc2C(=O)N1c1cccc2ccccc12`, the Potency entry is “inactive”.

With `CC(=O)N1CCN(c2ccccc2NC(=S)NC(=O)c2cc3ccccc3o2)CC1`, the activity, negative = inhibition was 10.6% [at 102 µM].

With `CC1(C)CC(=O)C(C=NCCN2CCN(C(=S)Nc3cccc(Cl)c3)CC2)=C(O)C1`, the activity, negative = inhibition was -2.18% [at 0.501 µM].

On to `CC(=O)OCCN(CCCn1c(-c2ccncc2)nc2ccccc21)c1nc(-c2ccc(C)cc2)cs1`, for which the Potency is 56.2 µM (active).

With `Cc1ccc(N2C(=O)CC(Nc3cccc4ccccc34)C2=O)cc1` (stereo not given), the Potency is 14.1 µM (active).

As to `COc1ccc2c(-c3ccccc3)cc(SCC(=O)N(C)C3CCS(=O)(=O)C3)nc2c1` (stereo not given), the Potency result was “inactive”.

On to `Cc1ccc(NS(=O)(=O)c2ccc(C)c(NC(=O)COc3ccc4ccccc4c3)c2)c(C)c1`, for which the Potency was 35.5 µM (active).

For the molecule `COCCNc1cc(NCCOC)c([N+](=O)[O-])cc1[N+](=O)[O-]`, the Potency entry was “inactive”.

As to `COc1cccc(OCC(O)CNC(=O)c2oc3c(C)c(C)ccc3c2C)c1` (stereo not given), the Potency entry is “inactive”.

As for `CCCCOc1ccc(Cn2c(=O)oc3ccc(C)cc32)cc1OC`, the Potency entry is “inactive”.

In the case of `Cc1ccccc1N1CCN(S(=O)(=O)c2ccc3ccccc3c2)CC1`, the activity, negative = inhibition is 14.6% [at 0.501 µM].

On to `COc1ccc(C2=NN(C(=O)CSc3nc(=O)n4ccc(C)cc4n3)C(c3ccc(C)cc3)C2)cc1` (stereo not given), for which the activity, negative = inhibition is 4.89% [at 2.33 µM].

For the molecule `CCCN(CC(=O)Nc1ccccc1C)C(=O)c1cc(=O)[nH]c2ccccc12`, the Potency entry is “inactive”.

Take `COc1ccc(CNc2nc(-c3ccc(Cl)cc3)cc(C(F)(F)F)n2)cc1`: the Potency result was “inactive”.

Consider `CN(C)c1ccc(NC(=O)CSc2n[nH]c(-c3ccco3)n2)cc1`, for which the Potency is 44.7 µM (active).

On to `Cc1ccc(C)c(OCCC(=O)OCC(=O)NC(=O)NCc2ccccc2)c1`, for which the Potency result is “inactive”.

With `CCOC(=O)C1=C(CCc2ccccc2)NC(=O)NC1c1ccc2ccccc2c1` (stereo not given), the activity, negative = inhibition is -5.48% [at 102 µM].

As to `O=[N+]([O-])c1ccc(N2CCSCC2)cc1O`, the Potency result was “inactive”.
